LGR2 inh – inhibitors of bursicon-induced Drosophila LGR2 receptor cAMP signaling. HEK293 LGR2, CRE-luciferase, bursicon-stimulated, 4 h. AID 720647. 380,000 tested, 0.35% active. inhibition, % at 9.99 µM;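 active = drop in luminescence signal, shown as inhibition above about 50% in the replicate tests, limit read from the data, passing the limit was not always enough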;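 note: agonist challenge used bursicon conditioned medium at about half maximal strength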
TROY NFkB inh – TROY signaling inhibition | Q293 LMP1-TROYcd NF-kB luciferase reporter, 4 h | inhibition, % at 10 µM | 360,000 tested, 0.98% active | AID 1347056;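 active = compounds whose plate-normalised and pattern-corrected inhibition of the luciferase reporter signal at the single screening dose is 50% or more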
PAX8 inh HTS – inhibitors of PAX8 transcriptional activity in RMG-I cells; inhibition, % at 12.6 µM; 360,000 tested, 1.2% active; RMG-I TPO-luciferase reporter, SteadyGlo, 24 h;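 active = mean replicate inhibition at least 60% with every replicate also reaching 60%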;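 note: luciferase light reporting Pax8 driven TPO promoter activity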
LMP1 NFkB inh – Epstein-Barr LMP1 NF-kappaB reporter inhibition. inhibition, % at 12.5 µM. 350,000 tested, 0.69% active. AID 504558. LMP1-induced NF-kappaB luciferase reporter cells, luminescence; in the data active = inhibition above about 41%
EWS-Fli inh – EWS/Fli transcriptional activity inhibition | A673 NR0B1-luciferase reporter, viability-normalised | inhibition, % at 12.6 µM | 350,000 tested, 0.67% active | AID 651661;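 active = mean inhibition of at least 50% after viability correction, with every replicate also passing that limit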;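 note: firefly luciferase signal divided by Alamar Blue viability fluorescence both relative to DMSO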
TWEAK-Fn14 inh – blocks TWEAK-Fn14 interaction in a reporter cell assay. TWEAK-stimulated Fn14 reporter cells, luciferase luminescence, 8 h. inhibition, % at 10 µM. 360,000 tested, 2% active. AID 1159606; in the data active = inhibition above about 50%
Hits are given with their value; - = inactive; . = not tested or not shown. Most compounds without a hit are left out; they make up all but 3.2% or so of the library.

SMILES	LGR2 inh	TROY NFkB inh	PAX8 inh HTS	LMP1 NFkB inh	EWS-Fli inh	TWEAK-Fn14 inh
CCCN(C)C[C@H]1OCCCC[C@@H](C)Oc2ccc(NC(=O)c3ccncc3)cc2C(=O)N([C@@H](C)CO)C[C@H]1C	-	.	-	.	-	.
C[C@@H]1CN([C@H](C)CO)C(=O)c2cc(NS(=O)(=O)c3ccc(F)cc3)ccc2O[C@@H](C)CCCCO[C@@H]1CN(C)S(=O)(=O)c1ccccc1	-	.	-	.	-	.
CO[C@@H]1CN(C)C(=O)c2cc(NS(=O)(=O)c3ccc(Oc4ccccc4)cc3)ccc2OC[C@@H](C)NC[C@@H]1C	-	.	-	.	-	.
CC(=O)N1[C@@H]2c3ccc(-c4ccccc4)c(=O)n3C[C@H]1[C@H](CO)[C@H]2C(=O)N1CCN(C)CC1	-	.	-	.	-	.
COc1ccc(S(=O)(=O)N(C)C[C@H]2OCCCC[C@@H](C)Oc3ccc(NC(=O)Nc4ccc(C(F)(F)F)cc4)cc3C(=O)N([C@@H](C)CO)C[C@@H]2C)cc1	-	.	-	.	63	.
C[C@H](CO)N1C[C@H](C)[C@H](CN(C)C(=O)Cc2ccccn2)Oc2ncc(C#C[C@@H](C)O)cc2C1=O	-	.	.	.	-	.
Cc1cccc(Oc2sc(C(=O)c3ccccc3)c(N)c2C#N)c1C	.	-	.	-	.	-
CC(C)(C)n1ncc2c(=O)n(Cc3cccc(Cn4cnc5c(cnn5C(C)(C)C)c4=O)c3F)cnc21	-	-	79	-	-	82
CCN(Cc1cc(=O)n2ccsc2n1)c1cccc2ccccc12	-	64	-	-	-	97
C[C@@H]1CN([C@@H](C)CO)C(=O)c2cc(NC(=O)CCCCCC(=O)Nc3ccccc3N)ccc2O[C@@H]1CN(C)C(=O)Nc1ccc(F)cc1	-	.	-	.	-	.
COc1ccc(NC(=O)Nc2ccc3c(c2)C(=O)N([C@@H](C)CO)C[C@@H](C)[C@H](CN(C)Cc2ccc(C(F)(F)F)cc2)O3)cc1	-	.	90.9	.	-	.
O=C(Nc1ccncc1)c1ccc2c(c1)OCCO2	.	-	.	-	.	-
C[C@H](CO)N1C[C@H](C)[C@@H](CN(C)Cc2ccc(C(F)(F)F)cc2)Oc2ccc(NS(=O)(=O)c3ccc(F)cc3)cc2CC1=O	-	.	83	.	-	.
COc1ccc(NC(=O)Nc2nnc(-c3cccs3)s2)cc1	-	-	-	-	-	-
C[C@H]1CN([C@@H](C)CO)C(=O)c2cccc(NC(=O)Nc3ccccc3)c2O[C@@H]1CN(C)Cc1ccc(-c2ccccc2)cc1	-	.	-	.	-	.
COc1ccc(/C=C/C(=O)c2ccc3c4c(cccc24)CC3)cc1OC	-	-	-	-	.	52.3
CCCNC(=O)N[C@H]1C=C[C@H](CC(=O)NC2CCC2)O[C@@H]1CO	-	.	-	.	-	.
O=C(CC1CC1)N1CC2(C1)[C@@H](c1ccccc1)[C@@H](CO)N2C(=O)c1cnccn1	-	.	-	.	-	.
CC(=O)C(=Cc1ccc(C(=O)O)cc1)C(C)=O	-	-	-	-	-	-
O=C(NCC[C@@H]1CC[C@H](NC(=O)C2CCCC2)[C@H](CO)O1)c1cnccn1	-	.	-	.	-	.
O=C(C[C@H]1CC[C@H](NS(=O)(=O)c2ccc(F)cc2)[C@H](CO)O1)NC1CCC1	-	.	-	.	-	.
COc1ccc(S(=O)(=O)Nc2ccc3c(c2)C(=O)N([C@@H](C)CO)C[C@H](C)[C@@H](CN(C)CC2CC2)OCCCC[C@H](C)O3)cc1	-	.	-	.	-	.
O=C(N/N=C(\c1ccccc1)c1ccccn1)c1ccccc1Cl	-	-	72.5	-	.	-
CCNC(=O)[C@H]1[C@H](CO)[C@H]2Cn3c(ccc(-c4ccc(F)cc4)c3=O)[C@H]2N1Cc1cc(F)ccc1F	-	.	.	.	-	.
O=C(C[C@H]1CC[C@@H]2[C@H](COC[C@@H](O)CN2S(=O)(=O)c2ccccc2)O1)Nc1ccccc1	-	.	-	.	-	.
SMILES	LGR2 inh	TROY NFkB inh	PAX8 inh HTS	LMP1 NFkB inh	EWS-Fli inh	TWEAK-Fn14 inh
C[C@@H]1CN([C@@H](C)CO)C(=O)c2cccc(NC(=O)Nc3ccc(F)cc3)c2O[C@H]1CN(C)S(=O)(=O)c1ccc(Cl)cc1	-	.	-	.	-	.
COc1ccccc1N1CCN(C(=O)c2[nH]c(C(F)(F)F)nc2-c2ccccc2)CC1	-	-	-	.	72	-
Cc1cc(C(=O)Nc2cccc3c2O[C@@H](CN(C)CC2CCCCC2)[C@H](C)CN([C@H](C)CO)C3=O)n(C)n1	-	.	-	.	-	.
CC(=O)c1ccc(NC(=O)c2ccc(NC(=O)CCS(=O)(=O)c3cccs3)cc2)cc1	-	51	-	-	-	-
Cc1ccc2nc(NC(=O)c3ccc(OCC4CCCO4)cc3)sc2c1 (stereo not drawn)	-	-	-	-	-	90
COCCn1c(Cc2ccccc2)nnc1SCC(=O)Nc1oc(C)c2c(C)n[nH]c(=O)c12	-	57	-	-	-	-
COc1ccc(-c2ccc([C@H]3[C@@H](CO)N4C(=O)CN(C(=O)c5ccccc5)C[C@@H]34)cc2)cc1	-	.	-	.	-	.
C=C[C@]1(C)C=C2C(=O)[C@@]3(O)OC(=O)[C@@]4(CCCC(C)(C)[C@H]34)[C@@]2(O)CC1	-	-	-	.	-	104
O=C(NC(NC(=S)Nc1ccccc1)C(Cl)(Cl)Cl)c1cccc(Cl)c1 (stereo not drawn)	-	-	.	-	.	75
COc1cccc(N=Nc2ccc3ccccc3c2O)c1	-	58.4	-	-	-	74.6
O=S(=O)(c1cccs1)N1CCCCN2[C@H](C1)[C@@H](c1ccc(Br)cc1)[C@@H]2CO	-	.	-	.	-	.
COc1cnn(-c2ccccc2)c(=O)c1N(C)C	.	54	.	-	.	-
Cc1cccc(C(=O)N2CCC(c3nc(-c4ccc(S(=O)(=O)N5CCOCC5)cc4)no3)CC2)c1	.	-	.	-	.	-
CC1(C)CC(=O)C2=C(C1)Nc1ccccc1NC2c1cc(Cl)ccc1O (stereo not drawn)	-	-	-	84.9	-	-
COc1ccccc1NS(=O)(=O)c1cccc(NC(=O)c2cncc(Br)c2)c1	-	-	-	-	-	-
CCC(NC(=O)Nn1cnnc1)(C(F)(F)F)C(F)(F)F	.	-	-	66	.	-
Cc1c(-c2cccc(Cl)c2)nc2ccccc2c1C(=O)OCC(=O)Nc1ccc2c(c1)OCO2	-	-	-	-	.	52
CN1C(=O)c2cc(NS(=O)(=O)c3ccccc3Cl)ccc2OC[C@@H]2O[C@@H](CC(=O)O)CC[C@@H]21	-	.	-	.	-	.
C[C@@H]1CCCCO[C@@H](CN(C)S(=O)(=O)c2cn(C)cn2)[C@@H](C)CN([C@H](C)CO)C(=O)c2cc(NS(=O)(=O)c3ccc(Cl)cc3)ccc2O1	-	.	-	.	-	.
CN(C)c1ccc(N=C/C=C2\N(C)c3ccccc3C2(C)C)cc1	.	-	.	-	.	51

From PubChem BioAssay
